Compounds with a hit are over-represented: about 5.7% of the library has one in this group of screens.
JMJD2E inh = inhibitors of human JMJD2E histone demethylase; AID 2147; hit rate 1.6% among 230,000; Potency, µM (titrated, usually from 57.1 µM), actives largely listed as inhibitors; JMJD2E catalytic domain, FDH-coupled NADH fluorescence (FDH is formaldehyde dehydrogenase); active means well fitted inhibition curve with a large enough effect, not every such curve was filed as active; inconclusive means small, poorly fitted or top-dose-only effect, or another doubt; inactive means no such curve, though single readings can be large or run the other way; further: nearly all actives have a fitted effect of over 50% in size
PI5P4K alpha inh = inhibitors of human PI5P4K alpha; P48426; PI5P4Kalpha enzyme, ADP-Glo luminescence, 60 min; active compounds read low; max response, %; hit rate 1.2% among 330,000; AID 652105; active means max response of -50% or lower; inconclusive means between -30% and -50%; inactive means -30% or higher; further: value at the top dose of about 77 µM
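ADP-Glo luminescence end-point after a 60 min room-temperature kinase reaction. PI5P4Kalpha and substrate in HEPES pH 7.4 buffer with EGTA, 0.1% CHAPS and 5% DMSO; ATP at 5 microM final.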
L3MBTL1 block = blocks human L3MBTL1; Q9Y468; AlphaScreen L3MBTL1–H3K9me1 peptide binding; Potency, µM (doses to about 57.1 µM), hits mostly inhibitors; hit rate 0.66% among 230,000; further: nearly all actives have a fitted effect of over 60% in size
Target sequence (Q9Y468 whole entry, looked up): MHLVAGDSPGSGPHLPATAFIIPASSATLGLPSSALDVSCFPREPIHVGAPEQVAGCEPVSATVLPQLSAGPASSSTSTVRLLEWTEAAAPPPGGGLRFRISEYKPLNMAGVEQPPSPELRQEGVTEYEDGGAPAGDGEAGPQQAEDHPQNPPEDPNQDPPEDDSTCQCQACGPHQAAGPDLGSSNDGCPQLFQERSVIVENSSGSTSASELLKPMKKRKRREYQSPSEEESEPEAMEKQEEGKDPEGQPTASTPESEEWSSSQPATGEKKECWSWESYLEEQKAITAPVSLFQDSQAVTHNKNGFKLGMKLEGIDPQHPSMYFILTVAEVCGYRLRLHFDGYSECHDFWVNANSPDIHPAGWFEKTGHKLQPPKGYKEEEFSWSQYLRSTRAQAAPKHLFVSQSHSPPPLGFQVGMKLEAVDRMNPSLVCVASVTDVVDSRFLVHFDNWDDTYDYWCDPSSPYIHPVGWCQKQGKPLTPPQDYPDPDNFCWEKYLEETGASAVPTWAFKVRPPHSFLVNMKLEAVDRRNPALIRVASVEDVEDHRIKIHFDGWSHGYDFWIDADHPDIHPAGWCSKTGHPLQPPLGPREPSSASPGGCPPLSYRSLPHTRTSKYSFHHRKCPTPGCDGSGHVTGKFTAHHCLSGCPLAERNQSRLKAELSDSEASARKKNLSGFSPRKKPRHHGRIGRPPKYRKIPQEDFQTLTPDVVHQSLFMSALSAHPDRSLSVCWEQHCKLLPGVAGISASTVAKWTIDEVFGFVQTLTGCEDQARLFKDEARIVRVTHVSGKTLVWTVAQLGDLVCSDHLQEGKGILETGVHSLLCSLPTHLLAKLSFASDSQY
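AlphaScreen assay: L3MBTL1 (50 nM final) was preincubated 30 min at room temperature with biotinylated H3(1-15)K9me1 peptide (75 nM final), then 30 min with library compounds; streptavidin donor and nickel chelate acceptor beads (10 ug/mL final) added, 30 min dark.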
JMJD2A Tudor = inhibitors of human JMJD2A Tudor domain | hit rate 4.4% among 390,000 | AlphaScreen JMJD2A-Tudor / H3K4me3 peptide binding | AID 504339 | Potency, µM (doses to about 114 µM), usual class: inhibitors; further: nearly all actives have a fitted effect of over 50% in size
BAZ2B inh = BAZ2B (human) inhibition. Potency, µM (series often up to 114 µM), actives largely listed as inhibitors. hit rate 4.4% among 360,000. AlphaScreen BAZ2B-H3K14Ac peptide displacement. Q9UIF8. AID 504333; further: nearly all actives have a fitted effect of over 60% in size
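BAZ2B 50 nM plus b-H3(5-23)K14Ac 50 nM, PBS pH 7.4/0.01% Tween-20, 30 min RT; compound added (max 110 uM), 30 min RT; streptavidin donor/Ni-chelate acceptor beads 10 ug/mL final, 20 min dark; AlphaScreen read.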
HP1b binding inh = blocks HP1-beta chromodomain binding to methylated histone tails | P83916 | AlphaScreen HP1-beta / biotin-H3K9me3 peptide binding | Potency, µM (highest dose often 114 µM), hits mostly inhibitors | hit rate 0.56% among 390,000 | AID 540317; further: nearly all actives have a fitted effect of over 70% in size
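HP1-beta protein (50 nM final) preincubated 30 min at room temperature with biotinylated H3(1-18)K9me3 peptide (50 nM) in PBS pH 7.4, 0.01% Tween-20, then compound added for 30 min. AlphaScreen streptavidin donor/nickel chelate acceptor beads (10 ug/mL final), 30 min dark, luminescence read.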
Hits are given with their value; - = inactive; ? = inconclusive; . = no result given; ! = a repeat was not active; [ ] = another dose, or the depositor's remark. Unless noted, the call rests on the fitted dose curve; in most records, active means well fitted inhibition curve with a large enough effect; inconclusive means small, poorly fitted or top-dose-only effect; inactive means no such curve, though single readings can be large or run the other way.

SMILES | JMJD2E inh | PI5P4K alpha inh | L3MBTL1 block | JMJD2A Tudor | BAZ2B inh | HP1b binding inh
CC(=O)N1c2ccc(S(=O)(=O)N3CCCCCC3)cc2CC1C(=O)NCc1ccc(Cl)cc1 (stereo unspecified) | . | . | . | - | - | -
O=[N+]([O-])c1ccccc1OCCNCc1ccccc1 | . | - | - | 45µM | ? | ?
CCCCCOC(=O)CSc1ncnc2c1sc1nc(N3CCOCC3)c3c(c12)CCCC3 | . | . | . | - | - | -
NS(=O)(=O)c1ccc(NC(=S)NCc2ccccc2Cl)cc1 | - | - | - | - | - | -
CCc1nn(CC(=O)N2CCCCC2)c(=O)c2cc3sc(C)cc3n12 | . | . | . | - | - | -
CCOC(=O)c1c(CSc2ccccc2)n(C)c2cc(Br)c(OCC(O)CNC(CO)(CO)CO)cc12 (stereo unspecified) | ? | - | - | ? | ? | 56µM
C=CCn1c(SCC(=O)Nc2ccc(C(=O)O)cc2)nc2sc(C)c(C)c2c1=O | . | -60.0 | - | - | - | -
COc1ccc(N2CCN(c3csc4ccc(Cl)cc4c3=O)CC2)cc1 | . | . | . | ? | 50µM | -
COc1ccc(C(CCN2CCOCC2)c2c(OC)cc(OC)c3ccc(=O)oc23)cc1 (stereo unspecified) | . | - | - | - | . | -
Cc1ccccc1CNC(=O)c1ccc2c(c1)N(Cc1ccccc1)CCS2 | . | . | . | - | - | -
COc1cc(Cl)c(NC(=O)CCS(=O)(=O)c2cc3c(cc2Cl)NC(=O)CO3)c(OC)c1 | . | . | . | - | - | -
C[C@@]12C(=O)N(CCO)CC(=O)N1[C@H](/C=C/c1ccccc1)[C@@H]1C(=O)N(c3ccccc3)C(=O)[C@@H]12 | . | - | - | - | - | -
COc1cccc(C(NC(C)=O)c2ccc3cccnc3c2O)c1 (stereo unspecified) | . | - | ? | 56µM | 18µM | -
CCOC(=O)NC(=O)COC(=O)c1ccc(Sc2ncn[nH]2)c([N+](=O)[O-])c1 | - | - | - | - | 79.4µM | -
Nc1cc(C(=O)N/N=C/c2cccc([N+](=O)[O-])c2)n[nH]c1=O | - | - | . | ? | 56µM | -
COc1cccc(NC(=O)CN(CCc2ccccc2)S(=O)(=O)c2ccc(Cl)cc2)c1 | . | . | . | 28µM | ? | -
CC(=O)Nc1ccc2nc(-c3ccncc3)[nH]c2c1 | ? | - | . | - | ? | -
CCSc1ccc2c(c1)N(CCCN1CCN(C)CC1)c1ccccc1S2 | - | - | - | 40µM | 35µM | ?
CCOC(=O)c1cccc(NC(=O)CCS(=O)(=O)c2ccc3c(c2)CCN3C(=O)CC)c1 | . | . | . | 25µM | . | -
CCOc1ccccc1NC(=O)C1=C(C)NC(=S)NC1c1cccs1 (stereo unspecified) | - | - | - | - | - | -
Cn1c(CCNC(=O)c2cccs2)n[nH]c1=S | - | - | - | 18µM | - | -
COc1ccc(NS(=O)(=O)c2ccc(N3CCCC3)c(NC(=S)Nc3ccc(SC(F)F)cc3)c2)cc1 | - | - | - | 56µM | ? | 11µM
Cc1cnc(NC(=O)COc2ccccc2)s1 | - | - | - | 89µM | - | -
CCOC(=O)CC(=O)CSc1ncnc2c1nnn2-c1ccccc1 | . | - | . | - | - | -
O=C(O)c1c(-c2ccccc2)oc2ccc(OCc3ccc(Cl)c(Cl)c3)cc12 | . | . | . | - | ? | ?
SMILES | JMJD2E inh | PI5P4K alpha inh | L3MBTL1 block | JMJD2A Tudor | BAZ2B inh | HP1b binding inh
O=C(O)COc1ccccc1/C=C1\SC(=S)N(/N=C/c2ccccc2O)C1=O | - | - | - | ? | 56µM | -
O=C(O)c1ccc(-c2cccc([N+](=O)[O-])c2)o1 | - | - | - | -[11.4 µM] | ? | -
COc1cc(Br)c(C(=O)c2nccc3cc(OC)c(OC)cc23)cc1OC | . | - | . | 45µM | ? | -
O=C(NCCCN1CCCC1=O)C1CCN(S(=O)(=O)c2cccc(Cl)c2Cl)CC1 | . | - | - | - | - | -
Cc1ccc(NC(=O)CSc2nnc(-c3ccco3)o2)cc1 | - | - | . | - | - | -
O=C1C(=O)N(CCCN2CCOCC2)C(c2ccc(Cl)cc2)/C1=C(\O)c1ccc2c(c1)OCCO2 (stereo unspecified) | . | - | . | 32µM | - | -
COc1ccc(-c2noc(CNS(=O)(=O)c3ccc(Br)cc3)n2)cc1OC | . | . | . | - | - | -
Cc1c(Cc2ccccc2)c(=O)oc2cc(O)ccc12 | ? | - | - | -[11.4 µM] | - | -
C/C(=N\NC(=O)c1cc(C2CC2)nc2ccccc12)c1ccc(O)cc1O | . | - | . | - | 3.5µM | -
COc1ccc(N2CCN(c3csc4ccccc4c3=O)CC2)cc1 | . | . | . | 40µM | 40µM | -
COc1ccc(S(=O)(=O)c2c(Nc3ccc(C)cc3)sc(C(=O)c3ccc4c(c3)OCO4)c2N)cc1 | . | . | . | - | - | -
CCn1cc(Cl)c(C(=O)Nc2ccc3c(c2)OCCO3)n1 | - | - | ? | - | - | -
Cc1cc(NC(=O)Cn2nc([N+](=O)[O-])c(Br)c2C)no1 | - | - | - | - | - | -
COc1ccc2[nH]c(C)c(CCNC(=S)Nc3cc(C)cc(C)c3)c2c1 | - | - | - | 50µM | 28µM | ?
CCOC(=O)C1CCN(c2nc(N)c3c(N)nc(SCC(=O)O)cc3c2C#N)CC1 | ? | -87.8 | 25.1µM | -[11.4 µM] | 39.8µM | 17.8µM
COc1ccc(OC)c(NC(=O)c2c(NCc3ccc(N(C)C)cc3)sc3c2CCCC3)c1 | . | . | . | 11µM | 11µM | -
Cc1ccsc1/C=N/n1c(C2CCCCC2)n[nH]c1=S | - | - | - | ? | - | -
COc1ccc2cc(Br)ccc2c1CC(=O)N(C)C | - | - | - | - | - | -
O=[N+]([O-])c1cc(C=Nc2ccc3ccccc3c2)ccc1Br | ? | - | - | 50µM | 28µM | 50µM
Fc1ccc(N2CCN(Cc3c[nH]c4ccccc34)CC2)cc1 | - | . | ? | . | ? | .
COc1cccc(N=c2oc3ccc(OC)cc3cc2-c2nc3ccccc3[nH]2)c1 | ? | . | . | ? | - | -
O=[N+]([O-])c1ccccc1/C=C/CN1CCCCC1 | - | . | - | - | - | -
COc1cc(-c2nnc(NC(=O)CS(=O)(=O)c3ccc(F)cc3)o2)cc(OC)c1OC | . | - | - | 39.8µM | 56.2µM | -
CCC(=O)C1=C(c2ccc(F)cc2)N(C(=O)CC)n2c(nnc2C2CCCCC2)S1 | . | . | . | - | - | -
CCOC(=O)C1CCN(S(=O)(=O)c2ccc3[nH]c(=O)c(=O)[nH]c3c2)CC1 | ? | - | . | - | - | -
Cc1cc2c(n1-c1ccc(C(=O)O)cc1)CCCCC2 | . | . | . | . | 13µM | .
CN(Cc1ccccc1F)c1nc(-c2cccnc2)nc2ccccc12 | . | - | . | - | - | -
CC1CCCCN1C(=O)CSc1nc2ccccc2nc1Cc1ccccc1 (stereo unspecified) | . | . | . | - | - | -

Assay outcomes deposited in PubChem by National Center for Advancing Translational Sciences (NCATS).
